Measurements published in PubChem BioAssay.
For part of these data: Results with a measured potency or affinity are listed apart. The list shows a part of the results. The source made the active and inactive calls.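 Rule for the calls, unless noted: active = fluorescence ratio falls more than 5 SD below the full-stimulation control mean, in both duplicate runs; inactive = the rest.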

Assays:
[1] = tested on: TRPC4 beta (transient receptor potential cation channel C4), mouse; experiment: activators of mouse TRPC4 channel, confirmation, cell-based, Fluo4 calcium, HEK293 TRPC4beta/mu-opioid, duplicates, 10 µM (AID 2426;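 active = fluorescence ratio normalized to control raised more than 50% in primary screen plus both repeat runs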;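 note: percent rise of integrated ratio over buffer wells lacking compound which define 0%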); settings: Fluo4 calcium fluorescence, at 10 µM; hits give high values
[2] = tested on: transient receptor potential cation channel C4 beta (TRPC4), mouse; experiment: activators of mouse TRPC4 channel, confirmation, cell-based, second round, Fluo4, HEK293 TRPC4beta/mu-opioid, 1 µM (AID 2461;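 active = primary screen active and over 50% activation in each of two duplicate runs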;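 for activation: 0% = wells without test compound as baseline of integrated fluorescence ratio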); settings: Fluo4 calcium fluorescence, at 1 µM; hits give high values
[3] = tested on: TRPC4 (transient receptor potential cation channel C4 beta), mouse; experiment: positive allosteric modulators of mouse TRPC4, confirmation, cell-based, second round, Fluo-4, HEK293 TRPC4beta/mu-opioid, 1 µM (AID 2554;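 active = primary screen hit whose fluorescence ratio, in both repeats, exceeds the weak agonist control mean by 3 SD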); settings: DAMGO EC20, Fluo-4 calcium flux, at 1 µM; hits give high values
[4] = tested on: TRPC4 beta (transient receptor potential cation channel C4), mouse; experiment: positive allosteric modulators of mouse TRPC4, confirmation, cell-based, Fluo-4, HEK293 TRPC4beta/mu-opioid (AID 2555;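 active = primary screen hit whose calcium fluorescence ratio, in both repeats, exceeds the weak agonist control mean by 3 SD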); settings: DAMGO EC20, Fluo-4 calcium flux, at 10 µM; hits give high values
[5] = molecular target: Short transient receptor potential channel 4 (Mus musculus) (UniProt Q9QUQ5); experiment: inhibitors of mouse TRPC4 channel, confirmation, cell-based, Fluo4, HEK293 TRPC4beta/mu-opioid (AID 2636;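 active = calcium signal cut by more than 3 SD below the full-agonist control yet still positive, in both repeats and the earlier primary screen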); settings: DAMGO, Fluo4 calcium flux, at 10 µM; hits give high values
Chain of Short transient receptor potential channel 4 (Mus musculus) (Q9QUQ5 whole entry, looked up): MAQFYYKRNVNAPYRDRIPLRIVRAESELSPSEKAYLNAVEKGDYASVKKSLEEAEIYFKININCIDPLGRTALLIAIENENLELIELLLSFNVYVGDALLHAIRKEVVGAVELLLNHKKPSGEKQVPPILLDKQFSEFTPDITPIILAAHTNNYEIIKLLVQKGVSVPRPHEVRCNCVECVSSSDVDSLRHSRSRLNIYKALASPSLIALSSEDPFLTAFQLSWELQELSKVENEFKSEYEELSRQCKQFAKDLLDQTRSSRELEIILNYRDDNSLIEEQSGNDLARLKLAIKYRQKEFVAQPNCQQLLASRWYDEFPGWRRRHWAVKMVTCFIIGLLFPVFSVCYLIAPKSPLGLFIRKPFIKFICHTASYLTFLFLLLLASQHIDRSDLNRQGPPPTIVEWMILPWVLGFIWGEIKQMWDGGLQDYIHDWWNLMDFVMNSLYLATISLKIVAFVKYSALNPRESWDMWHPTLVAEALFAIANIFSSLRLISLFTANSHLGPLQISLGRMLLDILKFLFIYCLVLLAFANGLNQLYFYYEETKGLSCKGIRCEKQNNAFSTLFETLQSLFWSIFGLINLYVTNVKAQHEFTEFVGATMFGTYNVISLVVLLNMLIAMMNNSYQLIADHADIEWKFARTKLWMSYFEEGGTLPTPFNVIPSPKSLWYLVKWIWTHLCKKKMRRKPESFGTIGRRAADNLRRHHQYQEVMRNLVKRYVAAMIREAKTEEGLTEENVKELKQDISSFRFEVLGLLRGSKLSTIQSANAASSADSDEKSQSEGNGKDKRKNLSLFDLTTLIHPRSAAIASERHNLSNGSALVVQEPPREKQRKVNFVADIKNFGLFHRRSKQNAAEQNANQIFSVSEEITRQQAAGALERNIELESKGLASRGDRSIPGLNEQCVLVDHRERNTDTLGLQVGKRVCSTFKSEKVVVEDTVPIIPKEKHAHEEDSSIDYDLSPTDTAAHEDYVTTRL

[6] = molecular target: Short transient receptor potential channel 4 (Mus musculus) (UniProt Q9QUQ5); experiment: inhibitors of mouse TRPC4 channel, confirmation, cell-based, second round, Fluo4, HEK293 TRPC4beta/mu-opioid, 1 µM (AID 2637;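 active = calcium signal ratio cut to more than 3 SD under the fully stimulated control mean yet still positive, in both repeats and the primary screen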); settings: Fluo4 calcium flux, DAMGO, at 1 µM; hits give high values
[7] = molecular target: Short transient receptor potential channel 4 (Mus musculus) (UniProt Q9QUQ5); experiment: mouse TRPC4 channel inhibitors, dose response, cell-based, HEK293 TRPC4/mu-opioid, Fluo-4 calcium (AID 434942;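 active = primary screen inhibitor hit that blocks the TRPC4 channel at some tested dose, yielding a dose curve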)
[8] = molecular target: Short transient receptor potential channel 6 (Mus musculus) (UniProt Q61143); experiment: inhibition of mouse TRPC6 channel, confirmation, selectivity assay for TRPC4 inhibitor project, cell-based, HEK293, membrane potential dye, duplicate (AID 434948;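 active = active in primary screen and both duplicates, each dropping signal beyond three positive-control SD with fluorescence still positive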); settings: HEK293 TRPC6, membrane potential dye fluorescence, at 10 µM, stimulated with maximal-effect acetylcholine; hits give high values
Chain of Short transient receptor potential channel 6 (Mus musculus) (Q61143 whole entry, looked up): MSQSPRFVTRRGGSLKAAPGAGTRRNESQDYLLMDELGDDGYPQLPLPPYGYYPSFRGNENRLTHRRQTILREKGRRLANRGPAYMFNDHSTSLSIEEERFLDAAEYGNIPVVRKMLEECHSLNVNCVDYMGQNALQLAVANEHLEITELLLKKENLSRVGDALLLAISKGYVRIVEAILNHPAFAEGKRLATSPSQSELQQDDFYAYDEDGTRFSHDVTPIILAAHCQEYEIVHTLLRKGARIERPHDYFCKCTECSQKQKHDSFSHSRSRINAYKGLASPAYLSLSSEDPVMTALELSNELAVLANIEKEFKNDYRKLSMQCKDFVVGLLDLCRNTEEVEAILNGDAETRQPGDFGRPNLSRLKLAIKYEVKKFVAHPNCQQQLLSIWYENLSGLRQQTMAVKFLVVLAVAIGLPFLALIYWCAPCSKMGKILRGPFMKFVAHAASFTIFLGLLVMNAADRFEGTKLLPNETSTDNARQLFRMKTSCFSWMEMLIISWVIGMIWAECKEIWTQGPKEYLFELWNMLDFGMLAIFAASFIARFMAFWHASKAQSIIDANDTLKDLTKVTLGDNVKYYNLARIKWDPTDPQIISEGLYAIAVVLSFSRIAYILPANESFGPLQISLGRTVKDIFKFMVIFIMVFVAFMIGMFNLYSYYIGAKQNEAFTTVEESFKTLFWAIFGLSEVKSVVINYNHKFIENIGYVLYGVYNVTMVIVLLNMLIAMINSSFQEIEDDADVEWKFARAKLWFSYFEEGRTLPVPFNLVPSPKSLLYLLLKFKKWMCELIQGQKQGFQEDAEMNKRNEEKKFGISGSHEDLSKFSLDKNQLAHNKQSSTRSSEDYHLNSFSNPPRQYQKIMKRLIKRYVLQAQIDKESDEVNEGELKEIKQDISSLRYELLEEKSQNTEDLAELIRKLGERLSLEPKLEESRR

[9] = molecular target: Short transient receptor potential channel 6 (Mus musculus) (UniProt Q61143); experiment: activation of mouse TRPC6 channel, confirmation, selectivity assay for TRPC4 activator project, cell-based, HEK293, membrane potential dye, duplicate (AID 434950;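 active = membrane potential signal rise above negative control mean plus 3 SD in both duplicates, also active in the earlier TRPC4 screen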;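 for activation: 0% = buffer only wells and 100% = acetylcholine maximal-effect wells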); settings: HEK293 TRPC6, membrane potential fluorescence, at 10 µM; hits give high values
[10] = molecular target: Short transient receptor potential channel 6 (Mus musculus) (UniProt Q61143); experiment: TRPC6 potentiation by TRPC4 potentiator hits, confirmation, selectivity assay for TRPC4 potentiator project, HEK293 cells, membrane potential dye, duplicate (AID 434952;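 active = compound raising the membrane signal above positive-control mean plus 3 SD in both repeats, and a primary screen hit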); settings: HEK293 TRPC6, membrane potential dye fluorescence, at 10 µM, maximal acetylcholine added after compound; hits give high values
[11] = molecular target: Short transient receptor potential channel 4 (Mus musculus) (UniProt Q9QUQ5); experiment: calcium flux activators in TRPC4/5HT1a cells, counter-screen for TRPC4 activator project, cell-based, second counter screen, HEK293 TRPC4/5HT1a, Fluo-4 (AID 434977;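 active = calcium signal rise above buffer-control mean plus 5 SD in both duplicates, and also a hit in the primary screen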;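 note: plate controls were assay buffer for no effect and maximal serotonin response for full effect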); settings: Fluo-4 calcium flux, at 10 µM; hits give high values
[12] = calcium flux inhibitors in TRPC4/5HT1a cells, confirmation, counter-screen for TRPC4 inhibitor project, cell-based, second counter screen, HEK293 TRPC4/5HT1a, Fluo-4 (AID 434978;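 active = primary screen active whose calcium signal fell more than 3 SD beyond the full-serotonin control mean in both duplicate plates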;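 note: serotonin given first at submaximal then at maximal dose after compound preincubation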); settings: Fluo-4 calcium flux, at 10 µM, serotonin added to trigger calcium flux; hits give high values
[13] = tested on: TRPC4 (mouse), co-expressed with 5HT1a in HEK293; experiment: calcium flux potentiators in TRPC4/5HT1a cells, confirmation, counter-screen for TRPC4 potentiator project, cell-based, second counter screen, HEK293 TRPC4/5HT1a, Fluo-4 (AID 434979;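 active = signal rise over 3 SD above mean of control wells given weak agonist, in both repeats and first screen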); settings: Fluo-4 calcium flux, at 10 µM, serotonin added at its EC20 dose; hits give high values
[14] = calcium flux activation in mu-opioid HEK293 cells, confirmation, counter-screen for TRPC4 activator project, cell-based, HEK293 mu-opioid receptor line (AID 449723;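 active = hit in primary screen, with calcium signal over 5 SD above buffer well mean in both duplicates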;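 note: counter screen cells carry the mu-opioid receptor alone and lack TRPC4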); settings: Fluo-4 calcium fluorescence, at 10 µM; hits give high values
[15] = calcium flux enhancement in mu-opioid HEK293 cells, confirmation, counter-screen for TRPC4 allosteric potentiator project, cell-based, HEK293 mu-opioid receptor line (AID 449724;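 active = calcium signal rise more than 3 SD above the low-dose agonist control mean, in both duplicate plates and the primary screen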); settings: Fluo-4 calcium flux, at 10 µM, compound added before EC20 DAMGO stimulus; hits give high values
[16] = molecular target: Short transient receptor potential channel 4 (Mus musculus) (UniProt Q9QUQ5); experiment: mouse TRPC4 membrane potential modulation by TRPC6 hits, confirmation, selectivity assay for TRPC6 inhibitor project, cell-based, second specificity screen, HEK293 TRPC4/mu-opioid (AID 2776;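 active = compounds whose fluorescence signal differed from control wells by over 3 SD, either direction, in both duplicate plates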); settings: HEK293 TRPC4/MOR, membrane potential dye fluorescence, at 10 µM, channel activated by saturating DAMGO dose; hits give high values
[17] = tested on: transient receptor potential cation channel C4 (TRPC4), mouse; experiment: mouse TRPC4 modulation by TRPC6 hits, confirmation, selectivity assay for TRPC6 inhibitor project, cell-based, HEK293 TRPC4/mu-opioid, membrane potential dye (AID 2777;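 active = rise or fall in signal beyond 3 SD of buffer-only wells in both replicate plates, either sign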;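 note: integrated kinetic ratio of fluorescence range over baseline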); settings: membrane potential fluorescence, at 10 µM
[18] = nonspecific membrane potential effects, parental HEK293, confirmation, counter-screen for TRPC6 inhibitor project, cell-based, second counter screen (AID 2779;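 active = membrane potential signal moving either way by over 3 SD of the maximum-effect control, in both duplicate plates, meaning non-specific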); settings: parental HEK293 membrane potential dye fluorescence; at 10 µM; maximal acetylcholine challenge after compound addition
[19] = molecular target: Short transient receptor potential channel 6 (Mus musculus) (UniProt Q61143); experiment: mouse TRPC6 channel inhibitors, confirmation, HEK293 cells, membrane potential dye, duplicate (AID 488960); settings: ACh-evoked depolarization, at 10 µM; hits give high values;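 for inhibition: integrated fluorescence ratio of peak minus minimum over baseline after agonist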

CN(C)CCCOc1cccc(Cl)c1
inactive: outcome [5] | outcome [6] | outcome [7] | outcome [8] | outcome [10] | outcome [12] | outcome [14] | outcome [15]
active: activation [1] 71% | activation [2] 55% | potentiation [3] 32% | potentiation [4] 37% | activation [9] 51% | activation [11] 17.9% | potentiation [13] 28.7%

CCOC(=O)N1CCC(O)(c2cc(C)c(C)cc2C)CC1
active: inhibition [19] 55%
inactive: outcome [16] | outcome [17] | outcome [18]

O=C1c2ccccc2C(=O)c2c1cccc2N1CCN(Cc2ccccc2)CC1
active: activity change, negative = inhibition [17] -17% | inhibition [19] 59.7%
inactive: outcome [16] | outcome [18]

CCCc1cc(=S)n2c([nH]c3ccccc32)c1C#N
inactive: outcome [16] | outcome [18]
active: activity change, negative = inhibition [17] 33.6% | inhibition [19] 51.5%

CCCCc1cc(O)c(CCCC)c(O)c1
inactive: outcome [2] | outcome [3] | outcome [5] | outcome [6] | outcome [7] | outcome [8] | outcome [9] | outcome [10] | outcome [12] | outcome [13] | outcome [15]
active: activation [1] 63% | potentiation [4] 14% | activation [11] 44.6% | activation [14] 34.5%

CCOC(=O)c1c(NC(=O)COC(=O)Cc2c[nH]c3ccccc23)sc(C(=O)N(C)C)c1C
active: activation [1] 194% | potentiation [3] 15% | potentiation [4] 55% | activation [9] 46% | activation [11] 107% | potentiation [13] 60%
inactive: outcome [2] | outcome [5] | outcome [6] | outcome [7] | outcome [8] | outcome [10] | outcome [12] | outcome [14] | outcome [15]

CN(C)CCOC(=O)C(c1ccccc1)C1(O)CCCC1 (stereo unspecified)
inactive: outcome [16] | outcome [17]
active: signal change vs control [18] -39.5% | inhibition [19] 90.5%

CCN(CC)CCn1c2ccc(Cl)cc2c2nc(C)sc21
active: inhibition [16] 57.5% | inhibition [19] 49.7%
inactive: outcome [17] | outcome [18]

C[C@H](NC(=O)OC(C)(C)C)c1nnc(SCC(=O)Nc2ccc(Br)cc2)o1
inactive: outcome [16] | outcome [17] | outcome [18] | outcome [19]

OCCC1CN(Cc2ccc3nsnc3c2)CCN1C1CCCCC1 (stereo unspecified)
inactive: outcome [19]

O=C(CCN1CCN(Cc2ccccc2)CC1)Nc1nccs1
active: potentiation [3] 19% | potentiation [4] 11% | potentiation [13] 17%

OCCC1CN(Cc2ccc3nsnc3c2)CCN1C1CCCC1 (stereo unspecified)
inactive: outcome [16] | outcome [17] | outcome [18] | outcome [19]

Cc1cc(Nc2ccc(N3CCOCC3)cc2)c2cccc(C)c2n1
inactive: outcome [19]
active: inhibition [16] 59% | activity change, negative = inhibition [17] -24.1% | signal change vs control [18] 26.5%

CC(C)(C)NCc1cc(Br)ccc1OC1CCCC1
active: inhibition [16] 36% | activity change, negative = inhibition [17] 74.6% | signal change vs control [18] 5% | inhibition [19] 123%

CCCCNc1nc2ccccc2[nH]1
inactive: outcome [8] | outcome [9] | outcome [10]

c1ccc(C2c3[nH]c4ccccc4c3CCN2Cc2cccn2-c2cccnc2)nc1 (stereo unspecified)
inactive: outcome [16] | outcome [18] | outcome [19]
active: activity change, negative = inhibition [17] -10.1%

CN(C)c1ccc(C2N(C)C(=O)c3ccccc3N2C)cc1 (stereo unspecified)
inactive: outcome [16] | outcome [17] | outcome [19]
active: signal change vs control [18] 262%

COc1ccccc1OCCNCC(O)COc1cccc2[nH]c3ccccc3c12 (stereo unspecified)
inactive: outcome [17] | outcome [18]
active: inhibition [16] 28% | inhibition [19] 61.1%

Cn1c(O)c(/C=N/NC(=O)c2cc3ccccc3cc2O)c2ccccc21
inactive: outcome [2] | outcome [3] | outcome [5] | outcome [6] | outcome [7] | outcome [8] | outcome [12]
active: activation [1] 81% | potentiation [4] 27% | activation [9] 524% | potentiation, percent of control [10] 238% | activation [11] 59.2% | potentiation [13] 17.8% | activation [14] 82.4% | activation [15] 879%

COc1cc(/C=C2/SC(=S)N(Cc3ccccc3)C2=O)cc(Cl)c1O
inactive: outcome [2] | outcome [5] | outcome [6] | outcome [7] | outcome [8] | outcome [12] | outcome [13]
active: activation [1] 144% | potentiation [3] 11% | potentiation [4] 21% | activation [9] 930% | potentiation, percent of control [10] 310% | activation [11] 156% | activation [14] 165% | activation [15] 1140%

CCCCCCCCCCOC(=O)C[N+](C)(C)CC1CCCCC1O (stereo unspecified)
inactive: outcome [16] | outcome [18] | outcome [19]
active: activity change, negative = inhibition [17] 7.58%

CCOC(=O)N1CCC(NC(=O)CN2C(=O)COc3ccc(C(C)(C)C)cc32)CC1
inactive: outcome [16] | outcome [17] | outcome [18] | outcome [19]

CC(=O)Nc1ccc(NC(=O)CN2CCCC(C)C2)c(Cl)c1 (stereo unspecified)
active: inhibition [19] 66%

Clc1ccc(-n2nnnc2-c2cnc(-c3ccccn3)nc2-c2cccs2)cc1
inactive: outcome [19]

COc1ccc(Br)cc1/C=N/n1c(C)nnc1C
inactive: outcome [19]
